Experimental data from ChEMBL document CHEMBL2218924, “A broad activity screen in support of a chemogenomic map for kinase signalling research and drug discovery” (Biochem J, 2013).

molecular target: MAP kinase-activated protein kinase 2 (Homo sapiens) (UniProt P49137); details: at 10 µM
Sequence (P49137 whole entry, looked up): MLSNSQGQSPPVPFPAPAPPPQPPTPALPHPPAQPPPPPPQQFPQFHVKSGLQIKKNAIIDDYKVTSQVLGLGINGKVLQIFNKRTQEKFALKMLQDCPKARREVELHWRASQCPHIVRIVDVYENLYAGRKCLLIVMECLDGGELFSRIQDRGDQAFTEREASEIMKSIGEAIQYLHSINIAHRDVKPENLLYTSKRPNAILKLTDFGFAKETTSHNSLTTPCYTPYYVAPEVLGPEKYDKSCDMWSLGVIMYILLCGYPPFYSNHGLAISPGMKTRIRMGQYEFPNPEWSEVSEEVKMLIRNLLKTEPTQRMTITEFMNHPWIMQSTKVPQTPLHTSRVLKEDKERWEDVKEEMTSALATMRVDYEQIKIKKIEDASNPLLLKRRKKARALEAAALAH

Row | SMILES | residual activity [%]
1 | CN(C)S(=O)(=O)c1ccc2c(c1)/C(=C/c1cc3c([nH]1)CCCC3)C(=O)N2 | 92
2 | CC(C)[C@H](CO)Nc1nc(Nc2cc(N)cc(Cl)c2)c2ncn(C(C)C)c2n1 | 117
3 | Cn1sc(=O)n(Cc2ccccc2)c1=O | 93
4 | O=C1Cc2c([nH]c3ccc([N+](=O)[O-])cc23)-c2ccccc2N1 | 50
5 | Cc1cc(C)c(/C=C2\C(=O)Nc3ccccc32)[nH]1 | 103
6 | N#C/C(=C\c1ccc(O)c(O)c1)C(=O)NCc1ccccc1 | 77
7 | CC(C)(C)c1nc2c3ccc(F)cc3c3c(=O)[nH]ccc3c2[nH]1 | 62
8 | O=C1NC(=O)C(c2cn(CCCO)c3ncccc23)=C1c1cnccn1 | 93
9 | NC(=O)Nc1sc(-c2ccc(F)cc2)cc1C(N)=O | 83
